# Tests used:
# Experiment in all cases: DAPPL (digital affinity profiling via proximity ligation, sequencing); 10 mM Tris-HCl pH 7.5, 50 mM NaCl, 1 mM DTT, 4% glycerol, room temperature, 30 min; GST-TFs on glutathione beads, 16-mer random dsDNA library, 0.1% formaldehyde crosslink after washing; high values mean tight binding
# FLI1 = molecular target: T1, FLI1 (Homo sapiens, UniProt Q01543 1-452); conditions: protein: recombinant; tags: N-terminal GST; dsDNA, one strand shown
# T1 sequence: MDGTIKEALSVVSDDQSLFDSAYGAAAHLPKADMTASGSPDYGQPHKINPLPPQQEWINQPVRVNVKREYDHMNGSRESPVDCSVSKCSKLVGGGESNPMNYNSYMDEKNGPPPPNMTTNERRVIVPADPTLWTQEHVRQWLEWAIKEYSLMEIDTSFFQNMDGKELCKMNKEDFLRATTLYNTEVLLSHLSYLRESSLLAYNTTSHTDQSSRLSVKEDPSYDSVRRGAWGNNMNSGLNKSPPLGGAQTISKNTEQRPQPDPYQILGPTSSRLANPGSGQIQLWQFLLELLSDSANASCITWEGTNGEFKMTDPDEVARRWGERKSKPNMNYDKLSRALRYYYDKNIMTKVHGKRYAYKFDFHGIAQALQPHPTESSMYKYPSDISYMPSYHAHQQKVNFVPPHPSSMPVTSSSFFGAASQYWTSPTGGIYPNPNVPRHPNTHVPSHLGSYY
# Procedure, shortened: (§1)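 Pools of DNA-barcoded human transcription factors, expressed in yeast as GST fusions on glutathione beads and combined with a tag-only sample, were incubated with 200 nmole of a 16-mer random double-stranded DNA library. Incubation took 30 min at room temperature in Tris/NaCl/DTT/glycerol buffer and was followed by washing, 0.1% formaldehyde crosslinking, proximity ligation (BsaI/T4 ligase, 1 h, 37 °C), PCR amplification and sequencing on an Illumina NextSeq500. Binding signal is the ratio of a hexamer's read frequency for a factor to its frequency for the tag-only sample.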
# ELK1 = molecular target: T2, ELK1 (Homo sapiens, UniProt P19419 1-428); conditions: protein: recombinant; tags: N-terminal GST; dsDNA, one strand shown
# T2 sequence: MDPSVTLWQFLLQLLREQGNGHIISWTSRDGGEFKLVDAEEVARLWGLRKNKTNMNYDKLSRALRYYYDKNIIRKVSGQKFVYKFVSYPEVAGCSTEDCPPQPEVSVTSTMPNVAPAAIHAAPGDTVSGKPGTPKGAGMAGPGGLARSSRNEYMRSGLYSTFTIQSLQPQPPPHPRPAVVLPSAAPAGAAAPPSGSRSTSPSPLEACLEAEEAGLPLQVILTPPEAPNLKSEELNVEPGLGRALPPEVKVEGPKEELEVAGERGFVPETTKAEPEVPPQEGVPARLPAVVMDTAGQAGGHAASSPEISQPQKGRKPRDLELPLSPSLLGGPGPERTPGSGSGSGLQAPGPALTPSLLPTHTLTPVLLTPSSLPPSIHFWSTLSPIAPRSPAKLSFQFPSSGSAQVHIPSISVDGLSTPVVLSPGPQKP
# Procedure, shortened: as §1
# GABPA = molecular target: T3, GABPA (Homo sapiens, UniProt Q06546 1-454); conditions: protein: recombinant; tags: N-terminal GST; dsDNA, one strand shown
# T3 sequence: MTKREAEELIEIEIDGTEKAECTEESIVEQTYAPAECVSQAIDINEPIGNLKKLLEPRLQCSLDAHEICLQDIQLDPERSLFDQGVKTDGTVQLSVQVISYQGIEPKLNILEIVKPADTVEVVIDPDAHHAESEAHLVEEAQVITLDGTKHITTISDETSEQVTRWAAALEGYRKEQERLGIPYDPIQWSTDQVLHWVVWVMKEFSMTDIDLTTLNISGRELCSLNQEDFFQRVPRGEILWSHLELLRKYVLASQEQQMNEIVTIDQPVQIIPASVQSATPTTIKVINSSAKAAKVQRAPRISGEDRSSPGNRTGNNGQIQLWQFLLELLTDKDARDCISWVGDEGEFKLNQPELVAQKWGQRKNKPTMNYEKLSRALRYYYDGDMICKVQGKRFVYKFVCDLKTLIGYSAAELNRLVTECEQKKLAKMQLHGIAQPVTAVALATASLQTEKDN
# Procedure, shortened: as §1
# ERG = molecular target: T4, ERG (Homo sapiens, UniProt P11308 1-479); conditions: protein: recombinant; tags: N-terminal GST; dsDNA, one strand shown
# T4 sequence: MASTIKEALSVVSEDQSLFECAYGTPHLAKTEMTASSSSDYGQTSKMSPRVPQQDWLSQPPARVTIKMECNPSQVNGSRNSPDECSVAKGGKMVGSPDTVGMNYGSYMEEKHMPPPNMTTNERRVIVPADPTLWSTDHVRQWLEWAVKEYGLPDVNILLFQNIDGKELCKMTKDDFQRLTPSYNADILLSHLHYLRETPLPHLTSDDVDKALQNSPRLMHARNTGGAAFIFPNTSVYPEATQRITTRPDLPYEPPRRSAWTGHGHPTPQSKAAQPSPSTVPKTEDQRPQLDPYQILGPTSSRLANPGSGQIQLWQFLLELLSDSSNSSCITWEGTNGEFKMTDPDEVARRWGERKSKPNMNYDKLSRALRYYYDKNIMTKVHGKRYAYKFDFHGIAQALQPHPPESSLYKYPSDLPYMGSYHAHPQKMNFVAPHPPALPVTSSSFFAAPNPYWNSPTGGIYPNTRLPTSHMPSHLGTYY
# Procedure, shortened: as §1
# ELF1 = ELF1 (Homo sapiens, UniProt P32519 1-619); conditions: protein: recombinant; tags: N-terminal GST; dsDNA, one strand shown
# Procedure, shortened: as §1
# EHF = molecular target: T5, EHF (Homo sapiens, UniProt Q9NZC4 1-300); conditions: protein: recombinant; tags: N-terminal GST; dsDNA, one strand shown
# T5 sequence: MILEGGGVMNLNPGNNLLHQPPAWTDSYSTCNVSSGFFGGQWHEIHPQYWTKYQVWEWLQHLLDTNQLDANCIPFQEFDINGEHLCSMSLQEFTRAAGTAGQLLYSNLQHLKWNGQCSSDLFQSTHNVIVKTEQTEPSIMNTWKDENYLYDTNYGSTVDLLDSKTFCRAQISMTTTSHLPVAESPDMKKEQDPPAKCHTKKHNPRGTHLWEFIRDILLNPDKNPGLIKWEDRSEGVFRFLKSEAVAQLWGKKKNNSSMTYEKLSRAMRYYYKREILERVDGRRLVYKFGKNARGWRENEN
# Procedure, shortened: as §1
# SPI1 = SPI1 (Homo sapiens, UniProt P17947 1-270); conditions: protein: recombinant; tags: N-terminal GST; dsDNA, one strand shown
# Procedure, shortened: as §1
# SPIB = SPIB (Homo sapiens, UniProt Q01892 1-262); conditions: protein: recombinant; tags: N-terminal GST; dsDNA, one strand shown
# Procedure, shortened: as §1
# ELK3 = molecular target: T6, ELK3 (Homo sapiens, UniProt P41970 1-407); conditions: protein: recombinant; tags: N-terminal GST; dsDNA, one strand shown
# T6 sequence: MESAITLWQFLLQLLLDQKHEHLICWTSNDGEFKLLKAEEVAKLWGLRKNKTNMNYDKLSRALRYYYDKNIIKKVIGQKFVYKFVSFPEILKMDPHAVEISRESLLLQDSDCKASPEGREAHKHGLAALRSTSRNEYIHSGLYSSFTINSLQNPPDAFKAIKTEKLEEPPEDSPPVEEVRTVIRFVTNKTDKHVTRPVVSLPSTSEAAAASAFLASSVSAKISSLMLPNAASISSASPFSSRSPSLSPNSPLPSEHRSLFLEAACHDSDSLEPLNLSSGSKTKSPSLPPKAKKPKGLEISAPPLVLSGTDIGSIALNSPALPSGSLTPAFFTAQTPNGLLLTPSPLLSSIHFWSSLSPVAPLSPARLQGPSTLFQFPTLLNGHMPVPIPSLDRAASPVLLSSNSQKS
# Procedure, shortened: as §1
# FEV = molecular target: T7, FEV (Homo sapiens, UniProt Q99581 1-238); conditions: protein: recombinant; tags: N-terminal GST; dsDNA, one strand shown
# T7 sequence: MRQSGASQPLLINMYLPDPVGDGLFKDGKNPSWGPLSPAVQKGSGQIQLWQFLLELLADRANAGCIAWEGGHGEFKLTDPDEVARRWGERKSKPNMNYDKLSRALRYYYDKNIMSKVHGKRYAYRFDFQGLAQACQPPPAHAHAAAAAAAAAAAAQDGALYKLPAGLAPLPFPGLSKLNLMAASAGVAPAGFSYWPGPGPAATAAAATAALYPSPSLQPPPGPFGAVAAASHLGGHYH
# Procedure, shortened: as §1
# ETV5 = ETV5 (Homo sapiens, UniProt P41161 1-510); conditions: protein: recombinant; tags: N-terminal GST; dsDNA, one strand shown
# Procedure, shortened: as §1
# HSF1 = HSF1 (Homo sapiens, UniProt Q00613 1-529); conditions: protein: recombinant; tags: N-terminal GST; chain copies: 3; dsDNA, one strand shown
# Procedure, shortened: as §1
# SPIC = molecular target: T8, SPIC (Homo sapiens, UniProt Q8N5J4 1-248); conditions: protein: recombinant; tags: N-terminal GST; dsDNA, one strand shown
# T8 sequence: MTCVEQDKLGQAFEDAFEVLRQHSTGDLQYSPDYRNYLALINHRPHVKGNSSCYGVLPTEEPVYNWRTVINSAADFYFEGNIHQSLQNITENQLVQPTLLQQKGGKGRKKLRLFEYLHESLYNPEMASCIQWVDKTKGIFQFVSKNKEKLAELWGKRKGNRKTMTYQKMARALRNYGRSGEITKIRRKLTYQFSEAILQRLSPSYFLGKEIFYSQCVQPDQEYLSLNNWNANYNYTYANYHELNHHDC
# Procedure, shortened: as §1
# ELF4 = ELF4 (Homo sapiens, UniProt Q99607 1-663); conditions: protein: recombinant; tags: N-terminal GST; dsDNA, one strand shown
# Procedure, shortened: as §1
# ELK4 = molecular target: T9, ELK4 (Homo sapiens, UniProt P28324-2 1-405); conditions: protein: recombinant; tags: N-terminal GST; dsDNA, one strand shown
# T9 sequence: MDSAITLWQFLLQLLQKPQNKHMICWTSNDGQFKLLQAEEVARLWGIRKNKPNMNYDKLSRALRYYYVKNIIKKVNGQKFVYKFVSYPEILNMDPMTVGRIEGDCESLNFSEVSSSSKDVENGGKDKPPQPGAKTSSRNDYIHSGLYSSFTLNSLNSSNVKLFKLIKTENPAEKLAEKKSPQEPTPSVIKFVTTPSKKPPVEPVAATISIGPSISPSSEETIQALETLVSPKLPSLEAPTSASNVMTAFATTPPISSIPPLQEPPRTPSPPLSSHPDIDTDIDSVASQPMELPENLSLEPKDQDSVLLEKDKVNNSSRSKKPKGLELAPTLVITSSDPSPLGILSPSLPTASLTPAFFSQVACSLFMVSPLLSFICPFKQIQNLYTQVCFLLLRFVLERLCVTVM
# Procedure, shortened: as §1
# ETV2 = molecular target: T10, ETV2 (Homo sapiens, UniProt O00321 1-342); conditions: protein: recombinant; tags: N-terminal GST; dsDNA, one strand shown
# T10 sequence: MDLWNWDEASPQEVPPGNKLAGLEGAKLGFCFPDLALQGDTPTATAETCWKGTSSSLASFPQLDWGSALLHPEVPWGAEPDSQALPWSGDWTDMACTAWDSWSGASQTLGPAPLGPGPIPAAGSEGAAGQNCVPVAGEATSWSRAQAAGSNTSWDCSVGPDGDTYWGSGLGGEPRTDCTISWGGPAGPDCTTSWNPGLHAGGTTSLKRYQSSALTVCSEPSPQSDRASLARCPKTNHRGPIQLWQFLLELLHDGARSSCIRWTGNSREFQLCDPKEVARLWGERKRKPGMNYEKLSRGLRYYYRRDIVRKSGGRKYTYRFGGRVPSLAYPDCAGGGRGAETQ
# Procedure, shortened: as §1
# ELF3 = molecular target: T11, ELF3 (Homo sapiens, UniProt P78545 1-371); conditions: protein: recombinant; tags: N-terminal GST; dsDNA, one strand shown
# T11 sequence: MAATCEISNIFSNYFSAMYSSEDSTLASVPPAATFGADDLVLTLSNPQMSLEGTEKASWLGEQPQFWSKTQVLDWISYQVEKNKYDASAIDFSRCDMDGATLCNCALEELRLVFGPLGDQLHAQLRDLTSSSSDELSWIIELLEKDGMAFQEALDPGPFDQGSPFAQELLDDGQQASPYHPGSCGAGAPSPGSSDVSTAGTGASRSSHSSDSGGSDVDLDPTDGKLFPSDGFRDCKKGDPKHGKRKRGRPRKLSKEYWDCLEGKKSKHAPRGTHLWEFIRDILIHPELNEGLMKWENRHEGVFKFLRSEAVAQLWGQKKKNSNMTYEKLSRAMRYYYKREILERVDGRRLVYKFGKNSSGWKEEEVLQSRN
# Procedure, shortened: as §1
# CRX = CRX (Homo sapiens, UniProt O43186 1-299); conditions: protein: recombinant; tags: N-terminal GST; dsDNA, one strand shown
# Procedure, shortened: as §1
# ETV1 = ETV1 (Homo sapiens, UniProt P50549 1-477); conditions: protein: recombinant; tags: N-terminal GST; dsDNA, one strand shown
# Procedure, shortened: as §1
# CRX, sequence (O43186 whole entry): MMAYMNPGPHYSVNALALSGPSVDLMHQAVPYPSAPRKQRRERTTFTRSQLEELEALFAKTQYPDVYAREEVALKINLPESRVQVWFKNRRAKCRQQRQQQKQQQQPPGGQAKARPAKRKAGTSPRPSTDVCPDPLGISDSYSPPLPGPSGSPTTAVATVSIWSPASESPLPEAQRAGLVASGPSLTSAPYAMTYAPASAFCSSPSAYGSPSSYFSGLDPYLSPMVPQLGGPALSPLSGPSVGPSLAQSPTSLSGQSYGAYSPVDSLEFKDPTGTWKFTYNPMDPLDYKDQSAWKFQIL
# HSF1, sequence (Q00613 whole entry): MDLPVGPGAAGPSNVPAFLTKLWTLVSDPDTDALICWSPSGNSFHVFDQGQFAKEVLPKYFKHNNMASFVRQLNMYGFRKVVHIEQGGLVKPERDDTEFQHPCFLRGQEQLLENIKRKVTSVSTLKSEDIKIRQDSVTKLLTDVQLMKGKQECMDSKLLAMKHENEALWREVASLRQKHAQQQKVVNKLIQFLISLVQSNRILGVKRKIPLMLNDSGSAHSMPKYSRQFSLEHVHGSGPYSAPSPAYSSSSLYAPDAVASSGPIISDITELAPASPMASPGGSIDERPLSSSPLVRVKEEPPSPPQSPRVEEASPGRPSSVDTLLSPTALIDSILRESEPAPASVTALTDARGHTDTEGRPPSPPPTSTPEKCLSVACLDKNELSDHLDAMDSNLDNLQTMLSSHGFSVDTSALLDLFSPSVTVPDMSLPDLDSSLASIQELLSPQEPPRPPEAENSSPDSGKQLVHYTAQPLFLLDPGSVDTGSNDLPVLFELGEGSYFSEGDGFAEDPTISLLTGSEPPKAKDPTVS
# ELF4, sequence (Q99607 whole entry): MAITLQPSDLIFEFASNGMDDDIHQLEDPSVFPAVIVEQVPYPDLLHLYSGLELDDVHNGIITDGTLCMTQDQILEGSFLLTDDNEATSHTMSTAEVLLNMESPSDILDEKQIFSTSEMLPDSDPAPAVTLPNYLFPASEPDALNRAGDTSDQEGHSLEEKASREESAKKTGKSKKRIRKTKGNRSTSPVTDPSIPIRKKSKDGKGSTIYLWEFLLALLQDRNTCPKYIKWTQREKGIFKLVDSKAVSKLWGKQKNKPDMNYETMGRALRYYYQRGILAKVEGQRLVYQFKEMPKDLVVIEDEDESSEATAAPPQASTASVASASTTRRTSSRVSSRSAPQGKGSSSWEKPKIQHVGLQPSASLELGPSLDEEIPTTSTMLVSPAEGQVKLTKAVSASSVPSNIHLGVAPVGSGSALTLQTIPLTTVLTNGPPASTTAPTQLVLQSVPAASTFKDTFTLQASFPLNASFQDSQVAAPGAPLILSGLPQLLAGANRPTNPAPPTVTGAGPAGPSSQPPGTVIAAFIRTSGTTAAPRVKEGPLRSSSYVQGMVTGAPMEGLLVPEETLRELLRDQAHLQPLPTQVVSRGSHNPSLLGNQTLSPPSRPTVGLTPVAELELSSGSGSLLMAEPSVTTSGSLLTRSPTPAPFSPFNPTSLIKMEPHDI
# ETV1, sequence (P50549 whole entry): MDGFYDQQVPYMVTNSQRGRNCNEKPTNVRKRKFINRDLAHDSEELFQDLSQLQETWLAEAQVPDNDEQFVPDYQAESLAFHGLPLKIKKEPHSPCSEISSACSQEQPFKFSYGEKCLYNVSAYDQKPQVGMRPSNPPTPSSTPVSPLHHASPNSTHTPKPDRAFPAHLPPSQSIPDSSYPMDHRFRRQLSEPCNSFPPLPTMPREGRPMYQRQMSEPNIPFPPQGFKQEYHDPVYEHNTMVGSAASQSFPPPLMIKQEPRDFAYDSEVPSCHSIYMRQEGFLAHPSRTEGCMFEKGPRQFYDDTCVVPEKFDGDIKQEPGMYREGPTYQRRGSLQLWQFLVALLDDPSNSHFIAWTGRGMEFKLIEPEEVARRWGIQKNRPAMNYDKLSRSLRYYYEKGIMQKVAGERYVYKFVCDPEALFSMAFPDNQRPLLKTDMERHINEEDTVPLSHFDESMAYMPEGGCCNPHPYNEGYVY
# ELF1, sequence (P32519 whole entry): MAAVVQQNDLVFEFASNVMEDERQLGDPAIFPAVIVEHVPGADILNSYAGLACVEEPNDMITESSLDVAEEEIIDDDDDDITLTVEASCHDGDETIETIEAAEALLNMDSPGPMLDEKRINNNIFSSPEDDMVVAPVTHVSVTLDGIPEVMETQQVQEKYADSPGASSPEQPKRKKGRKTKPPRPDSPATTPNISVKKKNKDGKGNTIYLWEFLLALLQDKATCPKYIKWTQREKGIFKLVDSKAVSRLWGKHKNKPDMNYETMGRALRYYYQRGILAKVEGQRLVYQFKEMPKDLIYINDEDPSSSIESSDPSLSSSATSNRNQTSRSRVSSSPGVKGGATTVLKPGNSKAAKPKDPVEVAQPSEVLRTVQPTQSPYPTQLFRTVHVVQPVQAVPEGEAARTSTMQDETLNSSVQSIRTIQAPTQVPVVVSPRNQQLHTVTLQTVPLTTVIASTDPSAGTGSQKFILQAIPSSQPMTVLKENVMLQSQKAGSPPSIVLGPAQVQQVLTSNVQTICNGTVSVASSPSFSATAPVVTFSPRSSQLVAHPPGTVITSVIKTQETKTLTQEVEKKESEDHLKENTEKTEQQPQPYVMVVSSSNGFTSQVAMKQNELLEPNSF
# ETV5, sequence (P41161 whole entry): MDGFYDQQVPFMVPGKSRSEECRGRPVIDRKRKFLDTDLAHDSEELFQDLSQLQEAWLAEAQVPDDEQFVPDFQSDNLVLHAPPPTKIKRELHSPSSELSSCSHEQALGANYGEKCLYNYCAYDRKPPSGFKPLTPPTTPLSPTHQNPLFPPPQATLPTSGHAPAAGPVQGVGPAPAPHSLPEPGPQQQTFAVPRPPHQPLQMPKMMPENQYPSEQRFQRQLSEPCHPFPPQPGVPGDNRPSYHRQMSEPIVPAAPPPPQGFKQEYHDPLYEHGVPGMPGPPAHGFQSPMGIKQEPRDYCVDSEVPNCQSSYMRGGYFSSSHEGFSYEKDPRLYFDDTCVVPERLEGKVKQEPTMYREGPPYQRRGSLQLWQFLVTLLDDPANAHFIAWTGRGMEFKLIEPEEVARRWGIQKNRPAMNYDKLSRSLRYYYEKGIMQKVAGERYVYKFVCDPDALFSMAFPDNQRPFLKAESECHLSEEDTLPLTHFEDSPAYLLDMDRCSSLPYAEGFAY
# SPIB, sequence (Q01892 whole entry): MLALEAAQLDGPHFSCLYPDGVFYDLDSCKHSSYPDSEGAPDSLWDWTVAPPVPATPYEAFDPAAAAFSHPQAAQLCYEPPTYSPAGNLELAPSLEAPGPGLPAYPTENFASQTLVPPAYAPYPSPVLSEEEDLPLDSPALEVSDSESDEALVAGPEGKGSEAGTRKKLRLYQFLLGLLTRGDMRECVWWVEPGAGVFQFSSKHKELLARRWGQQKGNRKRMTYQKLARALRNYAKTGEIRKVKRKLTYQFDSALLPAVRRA
sequence,measurement,setting,value
TTCTGC,binding signal,FLI1,"1.54 fold enrichment (6-mer frequency, TF over GST control)"
same,binding signal,ELK1,"1.49 fold enrichment (6-mer frequency, TF over GST control)"
same,binding signal,GABPA,"1.4 fold enrichment (6-mer frequency, TF over GST control)"
same,binding signal,ERG,"1.32 fold enrichment (6-mer frequency, TF over GST control)"
same,binding signal,ELF1,"1.52 fold enrichment (6-mer frequency, TF over GST control)"
same,binding signal,EHF,"1.46 fold enrichment (6-mer frequency, TF over GST control)"
same,binding signal,SPI1,"1.5 fold enrichment (6-mer frequency, TF over GST control)"
same,binding signal,SPIB,"1.34 fold enrichment (6-mer frequency, TF over GST control)"
same,binding signal,ELK3,"1.39 fold enrichment (6-mer frequency, TF over GST control)"
same,binding signal,FEV,"1.39 fold enrichment (6-mer frequency, TF over GST control)"
same,binding signal,ETV5,"1.46 fold enrichment (6-mer frequency, TF over GST control)"
same,binding signal,HSF1,"1.57 fold enrichment (6-mer frequency, TF over GST control)"
same,binding signal,SPIC,"1.37 fold enrichment (6-mer frequency, TF over GST control)"
same,binding signal,ELF4,"1.52 fold enrichment (6-mer frequency, TF over GST control)"
same,binding signal,ELK4,"1.65 fold enrichment (6-mer frequency, TF over GST control)"
same,binding signal,ETV2,"1.26 fold enrichment (6-mer frequency, TF over GST control)"
same,binding signal,ELF3,"1.54 fold enrichment (6-mer frequency, TF over GST control)"
same,binding signal,CRX,"1.36 fold enrichment (6-mer frequency, TF over GST control)"
same,binding signal,ETV1,"1.45 fold enrichment (6-mer frequency, TF over GST control)"
